# Data published in PMC5540273 (PLoS ONE, 2017).
# Tested on: PRKD3
# 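Note: kd values determined as follow-up on hits from a single-replicate KINOMEscan panel screen.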
row,Structure (SMILES),Kd
1,COc1cccc(C2=C(Nc3cc(Cl)c(O)c(Cl)c3)C(=O)NC2=O)c1 [SB-390767],> 10 µM
2,COc1ccc(Nc2nccc(N3CCC(NC(=O)c4cc5ccccc5s4)C3)n2)cc1 (centres unmarked) [GSK1379738],> 10 µM
3,Cc1ccccc1-c1cc(-c2c[nH]nc2-c2ccccn2)ccn1 [GW680061],> 10 µM
4,COC(=O)C(Cc1ccccc1)NC(=O)NC1CCN(c2ccnc(Nc3ccc(F)cc3)n2)C1 (centres unmarked) [GSK1379714],> 10 µM
5,COc1ccc(Nc2nccc(-c3ccc(NC(=O)c4cc5cc(F)ccc5[nH]4)cc3)n2)cc1 [GSK1229496],> 10 µM
6,CS(=O)(=O)CCNCc1nc(-c2ccc3ncnc(Nc4ccc(OCc5ccccc5)c(Cl)c4)c3c2)cs1.Cl [GW582764],> 10 µM
7,FC(F)(F)c1ccccc1-c1cc(-c2c[nH]nc2-c2ccccn2)ccn1 [GW679396],> 10 µM

# Tested on: PRKG2
row,Structure (SMILES),Kd
1,CNC(=O)c1ccc(C)c(-n2c(C)cc(OCc3ccc(F)cc3F)c(Br)c2=O)c1,> 10 µM
2,CNc1cc(-c2ccc3c(N)n[nH]c3c2)nc(N)n1 [GSK2224810],0.039 µM
3,CC[C@@H]1CO[C@H](C(=O)Nc2ccccc2)CN1c1cc(-c2ccc3c(N)n[nH]c3c2)nc(NC)n1 [GSK2376236],0.4 µM
4,COc1ccc(Nc2nccc(N3CCC(NC(=O)C(C)c4ccc(Cl)cc4)C3)n2)cc1 (centres unmarked) [GSK1379735],> 10 µM
5,Cn1cncc1-c1cc2c(Nc3ccc(OCc4ccccc4)cc3)ncnc2cn1 [GW281179],3.3 µM
6,NS(=O)(=O)c1cccc(N/C=C2\C(=O)Nc3ccc(S(=O)(=O)Cc4c(Cl)cccc4Cl)cc32)c1 [GSK398099],> 10 µM
7,Cc1c(Cn2c(C)c(C)n3c(=O)cc(N4CCOCC4)nc23)cccc1C(F)(F)F [GSK2328680],> 10 µM
8,Cn1cncc1C(=O)NC1CCN(c2ccnc(Nc3ccc(F)cc3)n2)C1 (centres unmarked) [GSK1379717],> 10 µM
9,Cn1cnc2c(N)ncnc21 [SKF-97623],> 10 µM

# Tested on: RIOK1
row,Structure (SMILES),Kd
1,Nc1cccc(-c2ccc3c(N)n[nH]c3c2)n1 [GSK2192730],0.39 µM
2,CNc1cc(-c2ccc3c(N)n[nH]c3c2)nc(N)n1 [GSK2224810],1.1 µM
3,O=C(Nc1n[nH]c2cc(-c3ccsc3)ccc12)C1CC1 [SB-732932],0.18 µM
4,CC(C)c1cc(-c2ccc3c(N)n[nH]c3c2)nc(N)n1 [GSK2250882],0.58 µM
